Records with an inconclusive call do not appear. A call without a number means that no potency is given here. The source made the active and inactive calls. Calls come from the whole dose curve; as a rule, active = well fitted inhibition curve with a large enough effect; inconclusive = small, poorly fitted or top-dose-only effect, or effect the other way; inactive = flat fitted curve, though single readings scatter.
Target: Menin (Homo sapiens) (UniProt O00255)
Assay: Confirmation of Inhibitors Targeting the Menin-MLL Interaction in MLL Related Leukemias: Confirmation in an HTRF (commercial TR-FRET) Assay using His-tagged menin and biotin-labeled MLL peptide
How it was run: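 HTRF: His6-menin (200 nM) and biotin-MLL-w.t. peptide (80 nM) preincubated 15 min, then compounds 1 hr at ambient, before Eu-cryptate anti-His (3.5 nM) and streptavidin-XL665 (10 nM) for 1 h; 50 mM Tris-HCl pH 7.5, 50 mM NaCl, 1 mM DTT, BSA.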
Potency is the fitted concentration of half-maximal effect.

Chain of Menin (Homo sapiens) (O00255 whole entry, looked up): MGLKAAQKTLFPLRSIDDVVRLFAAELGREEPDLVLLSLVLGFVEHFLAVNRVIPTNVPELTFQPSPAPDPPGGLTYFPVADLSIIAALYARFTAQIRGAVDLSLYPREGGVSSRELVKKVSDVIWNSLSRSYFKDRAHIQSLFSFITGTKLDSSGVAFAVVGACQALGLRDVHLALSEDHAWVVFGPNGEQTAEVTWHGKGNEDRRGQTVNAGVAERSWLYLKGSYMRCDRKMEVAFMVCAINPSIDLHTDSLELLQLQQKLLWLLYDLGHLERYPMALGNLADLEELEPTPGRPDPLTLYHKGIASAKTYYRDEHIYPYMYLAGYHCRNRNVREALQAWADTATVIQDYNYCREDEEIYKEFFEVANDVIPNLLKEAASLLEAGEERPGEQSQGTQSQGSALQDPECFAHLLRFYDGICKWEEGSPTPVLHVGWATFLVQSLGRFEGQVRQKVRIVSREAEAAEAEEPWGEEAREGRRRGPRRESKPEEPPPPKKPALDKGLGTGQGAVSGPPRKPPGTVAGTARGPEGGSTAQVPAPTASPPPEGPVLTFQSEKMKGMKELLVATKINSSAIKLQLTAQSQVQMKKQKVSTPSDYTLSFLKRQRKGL

Compound | Potency
CCN1CCN(CC(=O)Nc2ccc(C(C)=O)cc2)CC1 | inactive
Cc1ccc(NC(=O)C(C)N2C(=O)c3ccccc3C2=O)c(C)c1 (stereo not given) | inactive
COC(=O)COc1ccc(C(C2C(=O)CC(C)(C)CC2=O)C2C(=O)CC(C)(C)CC2=O)cc1 | inactive
Cc1cc2c(c(=O)n1Cc1ccccc1)C1O[C@](c3ccsc3)(Cc3cc(C#N)ccc31)O2 | inactive
O=C(Nc1nnc(SCc2ccc(F)cc2)s1)c1ccc2c(c1)C(=O)N(c1ccccc1Cl)C2=O | inactive
COCC(=O)Nc1cccc2ccccc12 | inactive
Cc1ccc(C)n1-c1ccc(N(C)C)cc1 | inactive
O=C(N/N=C/c1cn(-c2cccs2)nc1-c1ccccc1)c1ccccc1O | inactive
COc1ccc(NC(=O)N2CC[C@@]3(CCCN(C(=O)c4csnn4)C3)C2)cc1 | inactive
COc1cc(OC)c2ccc(=O)oc2c1C(CCN1CCOCC1)c1ccc(N(C)C)cc1 (stereo not given) | inactive
C[N+]1(CCNC(=O)/C=N/O)CCCCC1 | inactive
CCOC(=O)CCC(=O)NCc1ccc2c(c1)cc(C)n2C | inactive
CC(=O)c1ccc2c(c1)N(CCCN1CCC(CCO)CC1)c1ccccc1S2 | inactive
CCCC(=O)NC(c1ccccc1Cl)c1ccc2cccnc2c1O (stereo not given) | inactive
COc1ccccc1N(CC1CO1)S(=O)(=O)c1ccccc1 (stereo not given) | inactive
N#CC1=C(N)OC2=C(C(=O)CC(c3ccco3)C2)C1c1ccc(OCc2c(F)cccc2Cl)cc1 (stereo not given) | inactive
CN(C)/C=C(/C(=O)c1ccc(Cl)cc1)S(=O)(=O)c1ccc(Cl)cc1 | inactive
N#Cc1ccc(Cl)cc1NC(=O)CNCc1cccs1 | inactive

Compound | Potency
COc1ccc(/C=C(\C#N)C(=O)NCc2ccccc2)cc1 | inactive
CCc1ccc(NC(=O)CSc2nc(O)cc(=O)n2C2CCCC2)cc1 | inactive
CS(=O)(=O)c1ccc2nc(NC(=O)Nc3cccc(Cl)c3)sc2c1 | 112 µM (active)
CCOc1ccc2c(c1)C(NC(C)=O)C(=O)N2CCN1CCOCC1 (stereo not given) | inactive
CCOC(=O)N1CCN(CCC(=O)c2ccc(Br)cc2)CC1 | inactive
O=C(NC1CCN(c2ncccn2)CC1)c1c(F)cccc1F | inactive
Cc1ccccc1-c1n[nH]c(=S)n1C | inactive
C=C1CCC[C@]2(C)C[C@H]3OC(=O)C(CNCCN(CC)CC)[C@H]3CC12 (stereo not given in full) | inactive
CCOC(=O)Cn1cnc2scc(-c3ccc(C)c(C)c3)c2c1=O | inactive
CCCCn1c(SCC(=O)NCc2ccc(OC)c(C(=O)O)c2)nc2cc(S(N)(=O)=O)ccc21 | inactive
COc1ccccc1CNCC(=O)Nc1ccc(C#N)cc1 | inactive
COCCNC(=O)C(OC(=O)c1nsc(Cl)c1Cl)C(C)C (stereo not given) | inactive
CC(NC(=O)c1cnc2ccccc2n1)c1ccccc1 (stereo not given) | inactive
CCCCC(=O)NC(=S)Nc1nnn(CCC)n1 | inactive
COc1cc(OC)cc(C(=O)N/N=C/c2ccc(OC)c(COc3ccc4ccccc4c3)c2)c1 | inactive
Cc1sc2ncnc(NC3CCN(Cc4ccccc4)CC3)c2c1C | 126 µM (active)
NC(=O)C1CCN(C2=C(Cl)C(=O)c3ccccc3C2=O)CC1 | inactive
